The list is not random: actives were taken first. Their share in the collection is about 1.3%.
S1P2 agonist – S1P2 (human) receptor agonism. O95136. S1P2-expressing cell line, agonist reporter read-out. activation, % at 4.5 µM. 97,000 tested, 0.46% active; in the data active means activation above about 16%;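 further: 0% = vehicle low control and 100% = maximal reference agonist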
GALR2 antag – antagonists of human galanin receptor 2 (GALR2). 140,000 tested, 0.39% active. GALR2-expressing cells, antagonist mode. inhibition, % at 4 µM. O43603; in the data active means inhibition above about 27%;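 further: cells stimulated with galanin 1-16 at roughly its EC80; 0% = agonist challenge control and 100% = basal control without agonist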
Target sequence (O43603 whole entry, looked up): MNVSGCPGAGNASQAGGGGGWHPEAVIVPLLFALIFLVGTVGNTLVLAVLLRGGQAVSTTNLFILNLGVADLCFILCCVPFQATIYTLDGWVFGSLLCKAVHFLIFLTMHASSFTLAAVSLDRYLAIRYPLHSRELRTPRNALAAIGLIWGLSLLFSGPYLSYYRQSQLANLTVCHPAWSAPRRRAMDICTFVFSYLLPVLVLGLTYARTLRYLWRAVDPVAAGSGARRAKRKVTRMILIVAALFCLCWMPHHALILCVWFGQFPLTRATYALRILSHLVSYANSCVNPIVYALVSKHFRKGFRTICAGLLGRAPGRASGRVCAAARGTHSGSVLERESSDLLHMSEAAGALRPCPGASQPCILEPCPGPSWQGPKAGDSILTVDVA
S1P2 blocker – blocks the human S1P2 receptor. 97,000 tested, 0.21% active. inhibition, % at 5 µM. cell-based S1P2 antagonist assay, inhibition at 5 uM; in the data active means inhibition above about 45%;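 further: CRE beta-lactamase reporter cells expressing human S1P2 stimulated with S1P; 0% = agonist at EC80 alone and 100% = agonist plus reference antagonist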
GALR2 ag – activates the human galanin receptor 2 | O43603 | GALR2-expressing cells, agonist activation read-out | activation, % (concentration not given with the values) | 140,000 tested, 0.48% active | AID 803; in the data active means activation above about 5%, passing the limit was not always enough;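 further: 0% = vehicle buffer wells and 100% = reference agonist at full effect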
Phagocyt inh – macrophage phagocytosis inhibition; AID 1029; 110,000 tested, 0.07% active; inhibition, % at 5 µM; J774A.1 macrophage IgG-bead phagocytosis, imaging;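 active means inhibition above the mean of the plate negative controls plus 5 SD, cut at about 13% in these data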;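 further: phagocytic index as fraction of beads internalized from green versus red external bead signal; plate controls were DMSO negative control for no effect and cytochalasin-D positive control for full effect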
GALR2 agon conf – confirmation of human galanin receptor 2 (GALR2) agonists | AID 864 | activation, % at 5.6 µM | 460 tested, 10% active | GALR2-expressing cells, agonist activation | shares compounds with GALR2 ag; in the data active means activation above about 8.4%;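 further: 0% = buffer-only vehicle wells and 100% = full reference agonist response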
BLA act counter – beta-lactamase activation, GALR2 counterscreen; shares compounds with GALR2 ag; CHO NFAT-bla reporter, beta-lactamase FRET activation; activation, % at 5.6 µM; 460 tested, 10% active; AID 865;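 active means activation above the screen-wide mean activation plus 3 SD, cut at about 8% in these data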;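 further: 0% = DMSO with PBS wells and 100% = thapsigargin positive control wells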
Numbers without * were called inactive; nt = no result given; [ ] = dose if it differs, or a comment.

SMILES	S1P2 agonist	GALR2 antag	S1P2 blocker	GALR2 ag	Phagocyt inh	others
Cc1cc(C)n2cc(CSc3nnnn3-c3ccc(Cl)cc3)nc2n1	106*	6	-5	-1	1
CCCCn1c(NC(=O)CC)c(C#N)c2nc3ccccc3nc21	-2	2	9	0	-1
CCCCCCOC(=O)C(C#N)c1nc2ccccc2nc1N1CCOCC1 (stereo not given)	-1	-2	66*	-1	1
Cc1ccc(/C(N)=N/OC(=O)c2ccco2)cc1	-6	11	-12	-3	nt
Cc1ccc(F)cc1NC(=O)c1ccc(NS(=O)(=O)c2ccc(Br)s2)cc1	nt	1	nt	0	-15
O=c1ccn(-c2cccc(C(F)(F)F)c2)nc1-c1ccn(-c2cccc(Cl)c2)n1	28*	-3	-24	-1	nt
COc1ccc(NC(=O)c2ccccc2F)cc1Cl	0	10	-3	15*	-1	GALR2 agon conf=-1;BLA act counter=-2
O=C(N/N=C/c1cc(Cl)cc([N+](=O)[O-])c1O)NC12CC3CC(CC(C3)C1)C2	nt	0	nt	21*	-13	GALR2 agon conf=-1;BLA act counter=-3
CCOc1cccc(-c2nn(-c3ccccc3)cc2/C=C(/C#N)C(=O)NCCCn2ccnc2)c1	nt	8	nt	46*	1	GALR2 agon conf=35*;BLA act counter=82*
CC1=CC(C)(C)N(C(=O)CSc2nnc(N)s2)c2cc(C)c(C)cc21	0	-10	-14	43*	nt	GALR2 agon conf=0;BLA act counter=-1
CC(C)CC(=O)NC(Nc1ccc([N+](=O)[O-])cc1)C(Cl)(Cl)Cl (stereo not given)	nt	4	nt	-1	-2
COc1cc([C@H]2c3[nH]c4ccccc4c3C[C@H]3C(=O)N4[C@@H](c5cc(OC)c(OC)c(OC)c5)c5[nH]c6ccccc6c5C[C@H]4C(=O)N23)cc(OC)c1OC	nt	-5	nt	9.6*	nt	GALR2 agon conf=3;BLA act counter=2
COc1ccc(CCN(Cc2cccs2)S(=O)(=O)c2ccc(S(=O)(=O)N(C)C3CCCCC3)cc2)cc1OC	nt	2	nt	0	-7
O=C(O)c1c[nH]ccc1=O	-7	5	24	12*	-2	GALR2 agon conf=-1;BLA act counter=-3
COc1ccc([C@@H]2[C@H]3C(=O)N(c4cccc(C(F)(F)F)c4)C(=O)[C@H]3ON2C)cc1	-9	-2	-7	-1	3
O=C(CCC(=O)N/N=C/c1ccccc1O)NCc1ccccc1	nt	4	nt	-1	0
CCCN(CCC)c1nc(N)c(C#N)c(CC#N)c1C#N	16*	-8	-42	0	0
COC(=O)c1cc(OC)c(OC)cc1NC(=S)N1CCN(C/C=C/c2ccccc2)CC1	nt	11	nt	-1	-1
CC(C)c1c(C#N)c(N)nc(SCC(=O)c2cc3ccccc3oc2=O)c1C#N	nt	2	nt	2	-1
CCOc1cccc(NC(=O)Cc2cccs2)c1	nt	-7	nt	0	-1
Clc1ccc(Nc2nc3ccccc3n3nnnc23)cc1	1	-7	-9	-1	-1
NC(=O)CCNC(=O)c1ccc(Cl)cc1	44*	-8	25	-2	-1
NC(=O)C1CCN(C(=O)Nc2ccccc2)CC1	-1	0	-23	-2	nt
O=C(Cc1ccc(-n2c(=O)[nH]c3ccsc3c2=O)cc1)N1CCN(c2ccc(Cl)cc2)CC1	nt	9	nt	1	-6
CCN(CC)c1nc(C#N)cc(-c2ccc(OC)cc2)n1	19*	-9	-22	1	0
SMILES	S1P2 agonist	GALR2 antag	S1P2 blocker	GALR2 ag	Phagocyt inh	others
CC1CCc2cc(F)cc3c(O)c(C(=O)NCc4ccco4)c(=O)n1c23 (stereo not given)	-10	0	17	9.5*	nt	GALR2 agon conf=0;BLA act counter=-1
NS(=O)(=O)c1ccc(CCNc2nc3c(-c4cccc(F)c4)nnn3c3ccccc23)cc1	nt	18	nt	11*	-4	GALR2 agon conf=3;BLA act counter=2
O=c1c(-c2nc3ccccc3s2)cccn1Cc1ccc(Cl)c(Cl)c1	109*	-13	-117	12*	0
Cn1nnnc1SCC(=O)NCCCc1ccccc1	-9	-4	24	12*	0	GALR2 agon conf=0;BLA act counter=-2
CCCCn1c(SCC(=O)c2cc(OC)ccc2OC)nc2cc(S(N)(=O)=O)ccc21	nt	6	nt	68*	0	GALR2 agon conf=1;BLA act counter=0
O=S(=O)(c1cccc(C(F)(F)F)c1)N1CCN(c2ccccc2)CC1	-3	-9	1	12*	nt	GALR2 agon conf=-1;BLA act counter=-3
O=c1c2c(-c3ccccc3)csc2ncn1/N=C/c1c2ccccc2cc2ccccc12	18*	-11	15	-1	-2
COC(=O)c1ccc(-n2nnnc2SC)cc1	-5	12	9	15*	-1	GALR2 agon conf=0;BLA act counter=2
COc1ccc2cc(C(=O)NCCO)sc(=O)c2c1OC	-4	3	7	-2	nt
CCCCNC(=O)c1ccc2c(c1)N(CC)C(=O)c1ccccc1S2(=O)=O	nt	-2	nt	-1	0
Cc1cccc2nc(CSc3nc4[nH]ncc4c(=O)n3-c3ccccc3Cl)cc(=O)n12	nt	13	nt	2	-1
CCC(=O)N1CCc2cc(S(=O)(=O)NC(Cc3ccccc3)C(=O)NC3CCCCC3)ccc21 (stereo not given)	nt	17	nt	-2	0
C=CCn1c(SCC(=O)N2CCc3ccccc3C2)nc2sc(C)cc2c1=O	-4	-10	-2	-1	nt
COc1ccc(-c2cc(-c3ccccc3)c(C#N)c(S(C)=O)n2)cc1 (stereo not given)	10	9	7	27*	-1	GALR2 agon conf=7;BLA act counter=17*
CCn1c(/C=C/c2c(C)[nH]c3ccccc23)nc2ccccc2c1=O	nt	7	nt	7.3*	-12
Cc1cc(=O)oc2c3c4c(cc12)OCCN4CCC3	5	18	-9	15*	nt	GALR2 agon conf=1;BLA act counter=3
O=C(CC1c2ccccc2Oc2ccccc21)Nc1ccccc1C(F)(F)F	nt	-2	nt	2	-6
CCOC(=O)c1cnc(-n2nc(C)cc2C)nc1NC	-6	2	11	-1	1
CCOC(=O)C1=C(C)Nc2sc(C(=O)c3ccc(C)cc3)c(N)c2C1c1ccc(C(=O)OC)cc1 (stereo not given)	nt	1	nt	5.5*	8
CC(C)(C)c1cc(S(=O)(=O)CCc2ccccn2)cc(C(C)(C)C)c1F	-4	-11	-7	-2	153*
CCC(=O)c1ccc(N2CCN(C(=O)COc3ccc(F)cc3)CC2)c(F)c1	-5	4	10	0	-4
CCOC(=O)Nc1ccc2c(c1)N(C(=O)CCN(C)C)c1ccccc1S2	-8	30*	-5	-2	nt
CCSc1nnc([C@H](Cc2ccccc2)NC(=O)OC(C)(C)C)o1	-4	-3	-3	0	1
Cc1cccc2cc3c(NC(=O)c4ccccn4)nn(C)c3nc12	14	16	-6	8	1	GALR2 agon conf=3;BLA act counter=7
Nc1c(C(=O)NCc2ccccc2)c2nc3ccccc3nc2n1CCCN1CCOCC1	nt	-16	nt	16*	-2	GALR2 agon conf=11*;BLA act counter=23*
CC1(C)Cc2c(C#N)c(N3CCCC3)nc(-c3ccco3)c2CO1	9	-9	-36	11	0	GALR2 agon conf=2;BLA act counter=4
COc1ccc(N=c2oc3cc(O)ccc3cc2C(=O)NCC2CCCO2)c(OC)c1 (stereo not given)	37*	-53	-81	68*	-1
CC1(C)Cc2c(C#N)c(NCc3ccco3)nc(-c3ccco3)c2CO1	nt	4	nt	-2	0
CCOC(=O)c1sc(Nc2ccccc2)nc1C	0	-7	-19	0	-1

Compound activity as filed in PubChem BioAssay.
